Screening results deposited in PubChem by several laboratories.
An excerpt weighted towards active compounds, which were near 2.5% of everything screened.
NPR2 activator – GC-B (human) receptor activation. HEK293-GC-B cells, CNP EC30, cGMP TR-FRET; 0% at EC30 CNP, 100% saturating CNP. activation, % at 10 µM. P20594. 370,000 compounds, 0.11% hits;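 active = activation at 10 µM reaching about 35% in either raw or pattern-adjusted values, limit read from the data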
Target sequence (P20594 whole entry, looked up): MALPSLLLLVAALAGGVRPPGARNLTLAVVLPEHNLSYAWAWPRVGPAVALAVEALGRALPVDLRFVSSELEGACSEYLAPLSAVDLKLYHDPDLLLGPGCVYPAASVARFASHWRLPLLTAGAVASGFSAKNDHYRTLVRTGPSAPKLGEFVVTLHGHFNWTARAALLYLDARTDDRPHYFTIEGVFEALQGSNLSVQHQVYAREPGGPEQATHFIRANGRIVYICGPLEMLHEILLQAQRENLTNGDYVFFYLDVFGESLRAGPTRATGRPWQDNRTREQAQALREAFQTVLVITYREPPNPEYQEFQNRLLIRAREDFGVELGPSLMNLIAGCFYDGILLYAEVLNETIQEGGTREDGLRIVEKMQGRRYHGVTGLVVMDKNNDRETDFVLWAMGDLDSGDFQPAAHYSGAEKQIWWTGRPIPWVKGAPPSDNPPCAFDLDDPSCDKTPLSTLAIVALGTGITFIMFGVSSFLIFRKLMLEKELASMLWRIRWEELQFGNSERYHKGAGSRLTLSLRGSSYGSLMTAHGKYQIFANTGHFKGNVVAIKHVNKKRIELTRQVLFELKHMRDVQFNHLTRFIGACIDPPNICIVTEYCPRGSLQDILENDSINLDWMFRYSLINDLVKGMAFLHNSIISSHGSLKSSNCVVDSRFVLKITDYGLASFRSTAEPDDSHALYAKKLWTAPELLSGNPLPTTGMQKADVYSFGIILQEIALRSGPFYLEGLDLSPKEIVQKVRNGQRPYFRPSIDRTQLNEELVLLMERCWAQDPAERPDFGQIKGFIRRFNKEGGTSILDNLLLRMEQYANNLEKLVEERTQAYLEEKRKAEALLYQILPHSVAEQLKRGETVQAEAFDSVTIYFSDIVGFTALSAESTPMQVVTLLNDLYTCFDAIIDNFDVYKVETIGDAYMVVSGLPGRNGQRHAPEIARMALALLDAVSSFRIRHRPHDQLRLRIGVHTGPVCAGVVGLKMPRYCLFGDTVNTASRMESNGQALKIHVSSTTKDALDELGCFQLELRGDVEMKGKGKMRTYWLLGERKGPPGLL
Dyrk1A ADPGlo – inhibitors of rat Dyrk1A kinase; inhibition, % at 12.5 µM; 310,000 compounds, 0.43% hits; ADP-Glo luminescence, NFATc1 peptide; in the data active = inhibition above about 50%;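 also: plate controls were vehicle with enzyme for no effect and no enzyme for full effect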
GC-A act – GC-A (human) enzyme activation | HEK293 GC-A cells, cGMP TR-FRET, EC30 ANP; 0% at EC30 ANP, 100% saturating ANP | activation, % at 10 µM | P16066 | 370,000 compounds, 0.14% hits | AID 1671463; in the data active = activation above about 40%
aDG glyco up – alpha-DG glycosylation activation; activation, % at 10 µM; 360,000 compounds, 0.22% hits; Pro5-aDG cells, alpha-DG glycosylation AlphaScreen (IIH6); 0% Pro5, 100% B10-LARGE cell signal; AID 624168;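 active = activation of at least 8% versus controls, or a plate z-score of at least 8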;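 also: Pro5 are CHO cells carrying HIG-tagged alpha-DG that lacks glycosylation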
HSF1 activator – increases HSF-1 driven luciferase reporter signal | NIH3T3-HGL HSF-1 luciferase reporter, MG132, 8 h; 100% = twice DMSO control signal | activation, % at 9 µM | 300,000 compounds, 1.7% hits | AID 504408;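 active = mean replicate activation of at least 50% with a set share of replicates each reaching 50%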;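 also: 0% = median of the neutral control wells and 100% = twice that signal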
HSF1 inhib – HSF1 inhibition. NIH3T3-HGL HSE-luciferase, MG132-induced, luminescence 8 h; active compounds read low. activity change, negative = inhibition, % at 7.5 µM (by protocol). 300,000 compounds, 0.77% hits. AID 2098;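 active = more than half of replicate wells show activity change below -50%, luminescence cut by over half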;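 also: luciferase reports HSF-1 transcriptional activity via heat shock element; 0% = median of DMSO wells and -100% = zero luminescence signal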
ADP-Glo artifact – ADP-Glo luciferase interference, Dyrk1A counter-screen. shares compounds with Dyrk1A ADPGlo. ADP-Glo luciferase artifact assay, no Dyrk1A, luminescence. AC50, µM (series often up to 12 µM), without a hit: at the top dose activity change, negative = inhibition. 1,300 tested, under 10 active. AID 588348;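 active = fitted half-maximal dose AC50 no more than ten times the top valid tested dose, with luminescence dropping as dose rises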
The depositor's hits bear a star; ? = inconclusive; nt = no result given; ! = not active in a repeat.

SMILES	NPR2 activator	Dyrk1A ADPGlo	GC-A act	aDG glyco up	HSF1 activator	HSF1 inhib	ADP-Glo artifact
COc1cc(NC(=S)N2CCN(C)CC2)c(OC)cc1Cl	3	-2	-1	0	1	-2	nt
Cc1cc(C)cc(NC(=O)c2ccc([N+](=O)[O-])o2)c1	-4	-2	-5	2	?	41	nt
Clc1ccc(Cn2ncc3c(N4CCCCC4)ncnc32)cc1	21	nt	3	0	14	5	nt
COc1cc(/C=N/N2C(=O)CSC2=S)ccc1O	-4	52*	-5	0	7	-1	10%
COc1cc2c(ccc3cc(OC)c(OC)c(O)c32)cc1O	1	94*	-2	0	10	1	6%
Fc1ccc(NC(=S)Nc2cccc3cnccc23)cc1	-2	59*	2	0	38	18	9%
CSc1nnc(CSCc2ccc(Cl)cc2Cl)n1-c1ccccc1	-10	7	-26	0	6	2	nt
NC(=NC(=O)c1cccc(C(F)(F)F)c1)c1ccc(C(F)(F)F)cn1	6	nt	-1	0	-11	-5	nt
COc1ccc(-n2ccc(-c3nn(-c4cccc(C(F)(F)F)c4)ccc3=O)n2)cc1	9	51*	18	0	3	1	6%
COC(=O)c1cc(C)nc2c1C(=O)C(=O)C=C2N1CCOCC1	-1	61*	0	0	30	4	8%
Cc1ccc(S(=O)(=O)Oc2ccc(N3C(=O)C4C5CCC(C5)C4C3=O)cc2)cc1 (stereo unspecified)	3	4	-3	1	-14	3	nt
Clc1ccccc1OCCn1cnc2ccccc21	14	-1	9	0	44	25	nt
S=C(Nc1cccnc1)Nc1cccc2cnccc12	1	60*	2	0	16	18	9%
O=c1cc(-c2ccccc2Cl)oc2c([N+](=O)[O-])c(O)cc(O)c12	0	83*	-1	0	-39	-40	12%
CN(C)S(=O)(=O)c1cccc(NC(=S)Nc2cccc3cnccc23)c1	3	56*	-1	3	-15	-6	8%
CCN1CCN(Cc2ccc(NC(=O)c3cc(NC(=O)c4nccnc4N)cc(OC)c3)cc2C(F)(F)F)CC1	0	55*	3	0	-11	2	9%
Nc1ccc(-c2ccc(C(=O)O)s2)cn1	-2	71*	0	0	6	-1	7%
N#Cc1c(=O)c2nc(NCCCO)ncc2n2c(=O)c3ccccc3[nH]c12	-3	56*	6	0	-5	-5	9%
C=CCN=C1NN=C(c2cc(C)n(CCOC)c2C)CS1	5	nt	0	0	-12	-9	nt
COC(=O)C1C2C=CC3(CN(C(C)c4ccc(OC)cc4)C(=O)C13)O2 (stereo unspecified)	5	-12	0	0	-14	1	nt
O=C(CN(Cc1ccccc1)S(=O)(=O)c1ccccc1)N/N=C/c1ccc([N+](=O)[O-])cc1	-7	-4	-2	0	6	5	nt
COc1ccc2cc3cc(C(=O)NCC4CCCO4)oc3nc2c1 (stereo unspecified)	2	54*	6	0	11	0	10%
Cc1cc(F)cc(C)c1Cn1cnc2c(cnn2C(C)(C)C)c1=O	0	-6	0	0	nt	nt	nt
Oc1ccc(/C=N/n2c(COc3ccccc3)n[nH]c2=S)c(O)c1	-4	67*	-1	0	-5	2	10%
CC1CCc2nc(NC(=O)Nc3ccc4c(c3)OCO4)sc2C1 (stereo unspecified)	-11	5	-4	0	23	14	nt
SMILES	NPR2 activator	Dyrk1A ADPGlo	GC-A act	aDG glyco up	HSF1 activator	HSF1 inhib	ADP-Glo artifact
CC1=C(C(=O)N2CCOCC2)C(c2cc(C)ccc2C)NC(=S)N1 (stereo unspecified)	1	-3	6	0	nt	nt	nt
NS(=O)(=O)c1ccc(CCNCC(=O)N2CCC(Cc3ccccc3)CC2)cc1	1	-11	-3	0	18	9	nt
Nc1nc(N)nc(-c2ccc(Cl)cc2)n1	4	62*	3	0	12	-2	7%
N=c1c2c(-c3ccccc3)c(-c3ccccc3)n(Cc3ccco3)c2ncn1CCCn1ccnc1	-27	-1	-28	2	3	6	nt
O=C(Nc1nnc(Cc2ccccc2)s1)c1ccco1	-3	-6	-1	0	39	8	nt
CCN1CCN(Cc2ccc(NC(=O)c3ccc(C)c(NC(=O)N4CCNC4=O)c3)cc2C(F)(F)F)CC1	6	54*!	4	0	-47	-30	7%
COc1ccc(NC(=S)Nc2cccc3cnccc23)cc1	-5	56*	4	0	31	23	7%
C/C(=N/NC(=O)c1ccc(Br)s1)c1cccnc1	-7	51*	2	0	5	-6	7%
COc1ccc(CCC(=O)OCC(=O)c2c(N)n(CC(C)C)c(=O)n(C)c2=O)cc1	12	-11	0	6	-13	-8	nt
N#Cc1c(N2CCCC2)nc(N)c2c(N)nc(N3CCCC3)cc12	1	67*	-5	0	17	2	9%
CCn1c2ccccc2c2cc(/C=N/O)ccc21	-3	80*	-5	0	1	-15	8%
COc1ccc(-n2c(Cn3c(=O)sc4ccccc43)nnc2SCC(=O)N2CCOCC2)cc1	1	56*	-1	0	nt	nt	7%
COc1cccc(Nc2ncnc3sc(C)cc23)c1	-3	77*	0	0	69*	33	11%
O=C1c2ccccc2-c2onc3ccc(N4CCCC4)c1c23	-16	77*	1	-1	93*	59	9%
CC(C)=CCc1c(O)ccc2c1OC(c1ccc(O)c(O)c1)CC2=O (stereo unspecified)	5	64*	5	0	33	22	10%
Cc1ccc(C(=O)CCC(=O)NNC(=O)c2ccccc2O)cc1	3	5	-1	0	nt	nt	nt
Cc1ncc(CO)c(/C=N/Nc2ccc(C(F)(F)F)cn2)c1O	-16	50*	-32	1	2	2	9%
CCCN1Cc2cccc(C(=O)NC(C)c3cccs3)c2C1=O (stereo unspecified)	11	-2	9	0	21	2	nt
CCOC(=O)c1cnc2ccc(C)cc2c1Nc1ccc(N2CCOCC2)cc1	0	61*	-3	0	8	7	8%
CCCCn1c(N)c(N(CCC(C)C)C(=O)c2cc(Cl)nc3ccccc23)c(=O)[nH]c1=O	2	1	-1	0	nt	nt	nt
O=C1CSc2ccc(S(=O)(=O)NCc3ccc(Cl)cc3)cc2N1	-3	1	-2	0	-8	-1	nt
Cc1nc(COc2ccccc2Cl)sc1-c1ccnc(N)n1	-5	79*	10	0	26	15	10%
